Several values for one entry are separate records, joined by “and”; a condition that tells them apart may be missing. Identical values can stand only once. Activity calls are given as the source filed them. Unless noted, no rule for the calls is given here.
Legend:
[1] = signal quenchers or enhancers, Cy5 substrate/SSB – biochemical, NIH Clinical Collection, E. coli SSB, artefact control for HCV NS3 helicase inhibitor project (AID 743268); conditions: Cy5-oligo bound E. coli SSB, fluorescence interference
[2] = system: Hepatitis C virus NS3 helicase; test: blockers of NS3h binding to DNA – biochemical, fluorescence polarization, NIH Clinical Collection, primary screen (AID 743270); conditions: NS3 helicase binding to Cy5-dT15 DNA, hits give high values, concentration not given here
[3] = target: Single-stranded DNA-binding protein (Escherichia coli (strain K12)) (UniProt P0AGE0); test: SSB-ssDNA binding inhibitors – biochemical, fluorescence polarization, NIH Clinical Collection, counter-screen for HCV NS3 helicase inhibitor project (AID 743271; in the data active = inhibition above about 28%); conditions: E. coli SSB-DNA binding, hits give high values, concentration not given here
[4] = compounds distorting NS3 helicase fluorescence signal – biochemical, NIH Clinical Collection, artefact control for HCV NS3 helicase inhibitor project (AID 743272); conditions: fluorescence interference counterscreen, HCV NS3 helicase assay; hits give low values;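 also: HCV NS3 helicase with a Cy5 labelled single stranded DNA probe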
[5] = system: Neuropilin-2 / VEGF-C interaction (human); test: small molecules blocking Neuropilin-2/VEGF-C interaction – biochemical, microplate binding format, z-score (AID 743281); conditions: microplate NRP2/VEGF-C binding assay; hits give low values
[6] = modulation of C. elegans fzo-1 (AID 1259413);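 also: fzo-1 mutant C. elegans worms in liquid wells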; conditions: C. elegans fzo-1 modulator screen, mean read-out; hits give high values
[7] = system: F380Y; test: BK channel mutant inhibitors and activators – cell-based, U2OS BacMam, thallium flux, beta subunits, selectivity assay, profiling panel (AID 1259406;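 active = thallium flux through the channel raised or lowered by more than 3 SD from vehicle-only wells, actives on both sides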;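 also: initial slope of Thallos dye fluorescence rise after thallium is added; log ratio against the mean of 0.3% DMSO vehicle wells on the same plate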); conditions: U2OS BacMam BK variants, at 30 µM
[8] = system: F380Y/beta1; test: as above; conditions: U2OS BacMam BK variants, at 30 µM
[9] = system: F380Y/beta2Delta; test: as above; conditions: U2OS BacMam BK variants, at 30 µM
[10] = system: F380Y/beta4; test: as above; conditions: U2OS BacMam BK variants, at 30 µM
[11] = target: Calcium-activated potassium channel subunit alpha-1 (Homo sapiens) + Leucine-rich repeat-containing protein 26 (Homo sapiens) (UniProt Q12791+Q2I0M4); test: as above; conditions: U2OS BacMam BK variants, F380Y/Slo1WT/gamma1, at 30 µM
Chain of Calcium-activated potassium channel subunit alpha-1 (Homo sapiens) + Leucine-rich repeat-containing protein 26 (Homo sapiens) (Q2I0M4 whole entry, looked up, one chain of several): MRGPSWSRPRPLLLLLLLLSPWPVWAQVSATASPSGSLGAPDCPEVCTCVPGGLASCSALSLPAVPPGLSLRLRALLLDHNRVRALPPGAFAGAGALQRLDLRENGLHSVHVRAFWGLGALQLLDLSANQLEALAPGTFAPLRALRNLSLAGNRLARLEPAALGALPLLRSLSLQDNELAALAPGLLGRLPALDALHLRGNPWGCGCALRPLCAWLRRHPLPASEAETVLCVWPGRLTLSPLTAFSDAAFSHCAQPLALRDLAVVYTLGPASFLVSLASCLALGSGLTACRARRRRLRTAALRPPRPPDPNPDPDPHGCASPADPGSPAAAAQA

[12] = system: R275C; test: as above; conditions: U2OS BacMam BK variants, at 30 µM
[13] = system: R275C/beta1; test: as above; conditions: U2OS BacMam BK variants, at 30 µM
[14] = system: R275C/beta2Delta; test: as above; conditions: U2OS BacMam BK variants, at 30 µM
[15] = system: R275C/beta4; test: as above; conditions: U2OS BacMam BK variants, at 30 µM
[16] = system: R275C/Slo1WT/beta2; test: as above; conditions: U2OS BacMam BK variants, at 30 µM
[17] = compounds altering circadian rhythm period length – cell-based, LOPAC library, luminescence reporter (AID 2774); conditions: circadian reporter cells, at 7 µM, actives lie on both sides;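 also: values are relative to mean of DMSO wells on each plate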
[18] = system: Hepatitis C virus NS3 helicase; test: blockers of NS3h binding to ssDNA – biochemical, fluorescence polarization, LOPAC1280 library, primary screen (AID 687035; in the data active = inhibition above about 37%); conditions: Purified HCV NS3 helicase, Cy5-dT15 ssDNA binding fluorescence polarization; hits give high values; concentration not given here
[19] = compounds altering Cy5-DNA-NS3h complex signal – biochemical, LOPAC1280, artefact control for HCV NS3 helicase inhibitor project (AID 687037); conditions: Cy5-DNA-NS3h complex fluorescence interference counterscreen
[20] = blockers of cellular phospholipid synthesis – cell-based, LOPAC library, screen 4, primary screen (AID 1347384); conditions: animal cells, phospholipid biosynthesis inhibition screen; at 10 µM

c1ccc2c3c([nH]c2c1)CNCC3
inactive: fluorescence ratio [1] 0.93 | inhibition [2] 0.66% | inhibition [3] 5.12% | fluorescence ratio [4] 0.91 | z-score [5] -0.415 | mean signal [6] 258 | log fold change Tl+ flux [7] -0.00245 | log fold change Tl+ flux [8] -0.00595 | log fold change Tl+ flux [9] -0.0184 | log fold change Tl+ flux [10] -0.0163 | log fold change Tl+ flux [11] 0.00353 | log fold change Tl+ flux [12] 0.0253 | log fold change Tl+ flux [13] -0.0273 | log fold change Tl+ flux [14] -0.0332 | log fold change Tl+ flux [15] -0.016 | log fold change Tl+ flux [16] -0.0345

C=CCN1CC[C@]23c4c5ccc(O)c4O[C@H]2C(=O)CC[C@@]3(O)[C@H]1C5
inactive: inhibition [2] -4.09% | inhibition [3] -4.29% | fluorescence ratio [4] 1.04 | log fold change Tl+ flux [7] -0.039 | log fold change Tl+ flux [8] 0.0814 | log fold change Tl+ flux [9] 0.0141 | log fold change Tl+ flux [10] 0.0525 | log fold change Tl+ flux [11] -0.00699 | log fold change Tl+ flux [12] 0.034 | log fold change Tl+ flux [13] 0.000161 | log fold change Tl+ flux [14] 0.0302 | log fold change Tl+ flux [15] 0.00421 | log fold change Tl+ flux [16] 0.0157
active: fluorescence ratio [1] 0.104

CC[C@@]1(O)C(=O)OCc2c1cc1n(c2=O)Cc2cc3ccccc3nc2-1
inactive: period change [17] -0.48 h | inhibition [18] 0% | fluorescence ratio (interference) [19] 1 | outcome [20]

O=C1CC[C@@]2(O)[C@H]3Cc4ccc(O)c5c4[C@@]2(CCN3CC2CC2)[C@H]1O5
inactive: log fold change Tl+ flux [7] 0.00675 | log fold change Tl+ flux [8] -0.0461 | log fold change Tl+ flux [9] 0.00968 | log fold change Tl+ flux [10] -0.0353 | log fold change Tl+ flux [11] -0.0199 | log fold change Tl+ flux [12] -0.0442 | log fold change Tl+ flux [13] 0.0294 | log fold change Tl+ flux [14] -0.0407 | log fold change Tl+ flux [15] -0.0587 | log fold change Tl+ flux [16] 0.0463

COc1ccc2[nH]cc(CCN)c2c1
inactive: period change [17] -0.125 h | inhibition [18] -2% | fluorescence ratio (interference) [19] 1 | fluorescence ratio [1] 0.98 | inhibition [2] -1.09% | inhibition [3] 3.54% | fluorescence ratio [4] 0.97 | z-score [5] 0.413 | mean signal [6] 258 | outcome [20] | log fold change Tl+ flux [7] 0.0218 | log fold change Tl+ flux [8] 0.0119 | log fold change Tl+ flux [9] -0.052 | log fold change Tl+ flux [10] -0.0167 | log fold change Tl+ flux [11] -0.0293 | log fold change Tl+ flux [12] -0.061 | log fold change Tl+ flux [13] -0.0101 | log fold change Tl+ flux [14] -0.00391 | log fold change Tl+ flux [15] 0.0135 | log fold change Tl+ flux [16] 0.00615

FC(F)(F)c1cccc(N2CCNCC2)c1
inactive: fluorescence ratio [1] 1.01 | inhibition [2] -2.77% | inhibition [3] -3.95% | fluorescence ratio [4] 0.93 | z-score [5] -0.497 | mean signal [6] 282 | log fold change Tl+ flux [7] -0.0132 | log fold change Tl+ flux [9] 0.0279 | log fold change Tl+ flux [11] -0.00699 | log fold change Tl+ flux [12] 0.0139 | log fold change Tl+ flux [13] 0.0717 | log fold change Tl+ flux [14] 0.00655

CC[C@@H](CO)NC(=O)[C@@H]1C=C2c3cccc4[nH]cc(c34)C[C@H]2N(C)C1
inactive: period change [17] 0.19 h | inhibition [18] -5% | fluorescence ratio (interference) [19] 1 | outcome [20]

NC(=O)CS(=O)C(c1ccccc1)c1ccccc1 (stereo not given)
inactive: fluorescence ratio [1] 1 | inhibition [2] 0.4% | inhibition [3] -3.18% | fluorescence ratio [4] 0.98 | z-score [5] 0.787 | mean signal [6] 263 | log fold change Tl+ flux [7] -0.0264 | log fold change Tl+ flux [8] 0.0487 | log fold change Tl+ flux [9] 0.0296 | log fold change Tl+ flux [10] 0.00509 | log fold change Tl+ flux [11] -0.00311 | log fold change Tl+ flux [12] -0.0429 | log fold change Tl+ flux [13] 0.0162 | log fold change Tl+ flux [14] 0.0129 | log fold change Tl+ flux [15] 0.0208 | log fold change Tl+ flux [16] 0.0297

Cc1nccc2c1[nH]c1ccccc12
inactive: period change [17] 0.11 h | inhibition [18] -1% | fluorescence ratio (interference) [19] 1 | outcome [20]

O=c1c2ccccc2[se]n1-c1ccccc1
active: inhibition [2] 99.3%
inactive: period change [17] -0.02 h | inhibition [18] -2% | fluorescence ratio (interference) [19] 1 | fluorescence ratio [1] 1 | inhibition [3] -0.39% | fluorescence ratio [4] 1.05 | z-score [5] 0.167 | mean signal [6] 217

COc1cc2c(cc1OC)[C@@]13CCN4CC5=CCO[C@H]6CC(=O)N2[C@H]1[C@H]6[C@H]5C[C@H]43
inactive: fluorescence ratio [1] 0.94 | inhibition [2] -2.84% | inhibition [3] 2.76% | fluorescence ratio [4] 0.89 | z-score [5] -0.249 | mean signal [6] 265 | log fold change Tl+ flux [7] 0.0307 | log fold change Tl+ flux [8] -0.0206 | log fold change Tl+ flux [9] -0.0179 | log fold change Tl+ flux [10] 0.0166 | log fold change Tl+ flux [11] -0.0482 | log fold change Tl+ flux [12] -0.0395 | log fold change Tl+ flux [13] 0.0112 | log fold change Tl+ flux [14] -0.0452 | log fold change Tl+ flux [15] -0.00487 | log fold change Tl+ flux [16] -0.0314

CC(C)CC(N(C)C)C1(c2ccc(Cl)cc2)CCC1 (stereo not given)
inactive: fluorescence ratio [1] 1.01 and 0.96 | inhibition [2] -0.22% and -8.08% | inhibition [3] -1.97% and 1.97% | fluorescence ratio [4] 1.01 and 0.95 | outcome [5] | z-score [5] -0.0182 | mean signal [6] 232

OC1CCCCC1N1CCC(c2ccccc2)CC1 (stereo not given)
inactive: period change [17] 0.065 h | inhibition [18] -4% | fluorescence ratio (interference) [19] 1 | outcome [20]

CN1C2CCC1CC(OC(c1ccccc1)c1ccccc1N)C2 (stereo not given)
inactive: period change [17] 0.055 h | inhibition [18] -3% | fluorescence ratio (interference) [19] 1 | outcome [20]

O=C(O)CC[N+](=O)[O-]
inactive: period change [17] -0.005 h | inhibition [18] -3% | fluorescence ratio (interference) [19] 1 | outcome [20]

CC[C@@H]1C(=O)OC[C@@H]1Cc1cncn1C
inactive: period change [17] -0.045 h and -0.055 h | inhibition [18] -2% and 1% | fluorescence ratio (interference) [19] 1

NC(N)=NOCC[C@H](N)C(=O)O
inactive: period change [17] -0.04 h | inhibition [18] 2% | fluorescence ratio (interference) [19] 1 | outcome [20]

NCCc1c[nH]c2ccccc12
inactive: period change [17] 0.085 h | inhibition [18] 0% | fluorescence ratio (interference) [19] 1 | outcome [20]
